Several values for one entry are separate records, joined by “and”; a condition that tells them apart may be missing. Equal values may be shown once. About 83,000 compounds went through this panel and 20% of them were active in at least one assay; those are over-represented in the sample as a whole.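 Single-dose data. Exposure time 48 hours. Values below 10 considered active.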 Activity calls are given as the source filed them.
Key:
Experiment in all cases: NCI-60 one-dose screen, 48 h (100 = growth as untreated, 0 = no growth, -100 = all killed)
Conditions in all cases: 10 µM unless noted
SK-MEL-2 melanoma = test system: SK-MEL-2 melanoma
EKVX NSCLC = test system: EKVX NSCLC
SN12C renal = test system: SN12C renal
UO-31 renal = test system: UO-31 renal
TK-10 renal = test system: TK-10 renal
ACHN renal = test system: ACHN renal
CAKI-1 renal = test system: CAKI-1 renal
A498 renal = test system: A498 renal
CCRF-CEM leukemia = test system: CCRF-CEM leukemia
MOLT-4 leukemia = test system: MOLT-4 leukemia

SMILES	growth (SK-MEL-2 melanoma)	growth (EKVX NSCLC)	growth (SN12C renal)	growth (UO-31 renal)	growth (TK-10 renal)	growth (ACHN renal)	growth (CAKI-1 renal)	growth (A498 renal)	growth (CCRF-CEM leukemia)	growth (MOLT-4 leukemia)
N#CC1c2ccccc2C=CN1C(=O)c1ccccc1 (stereo not given)	109% (inactive)	106% (inactive) and 92.7% (inactive)	99.8% (inactive) and 94.3% (inactive)	78.6% (inactive) and 97.8% (inactive)	109% (inactive) and 115% (inactive)	94.6% (inactive) and 90% (inactive)	97.6% (inactive) and -6.46% (active)	98.9% (inactive) and 148% (inactive)	88.2% (inactive) and 130% (inactive)	89.2% (inactive) and 125% (inactive)
CC(CN(C)C)CN1c2ccccc2Sc2ccccc21 (stereo not given)	91.3% (inactive) and 103% (inactive)	83% (inactive) and 104% (inactive) and 73.8% (inactive)	65% (inactive) and 85.2% (inactive) and 80.5% (inactive)	51.7% (inactive) and 77.9% (inactive) and 71.7% (inactive)	82.6% (inactive) and 76.6% (inactive) and 81.6% (inactive)	76.1% (inactive) and 92.2% (inactive) and 85.9% (inactive)	62.3% (inactive) and 69.6% (inactive)	108% (inactive) and 95% (inactive) and 82.6% (inactive)	82.1% (inactive) and 85.3% (inactive) and 77.6% (inactive)	75.7% (inactive) and 100% (inactive) and 76.7% (inactive)
S=c1nn[nH]n1C1CCCCC1	129% (inactive)	106% (inactive)	105% (inactive)	100% (inactive)	118% (inactive)	109% (inactive)	108% (inactive)	87.5% (inactive)	93.9% (inactive)	115% (inactive)
Clc1ccc2c(c1)N(C1CCCN(Cc3ccccc3)C1)c1ccccc1S2 (stereo not given)	17.1% (inactive)	74.4% (inactive)	39.7% (inactive)	66.7% (inactive)	98.6% (inactive)	52.5% (inactive)	48.7% (inactive)	70.6% (inactive)	39.7% (inactive)	70.3% (inactive)
Cc1cccc(Cl)c1N	121% (inactive)	122% (inactive)	112% (inactive)	103% (inactive)	111% (inactive)	108% (inactive)	92.8% (inactive)	107% (inactive)	128% (inactive)	100% (inactive)
CN(C)C(=S)N(C)C	104% (inactive)	127% (inactive)	104% (inactive)	98.4% (inactive)	99.2% (inactive)	104% (inactive)	98.6% (inactive)	120% (inactive)	97.5% (inactive)	109% (inactive)
CC(C)(C)OC(=O)c1ccc(NCc2cc(O)ccc2O)cc1	47.7% (inactive)	50.1% (inactive)	7.05% (active)	-95.1% (active)	2.52% (active)	-67.3% (active)	-36% (active)	25.1% (inactive)	-1.62% (active)	5.04% (active)
C(#CCN1CCOCC1)CCCN1CCOCC1	108% (inactive) and 117% (inactive)	104% (inactive) and 83.1% (inactive)	102% (inactive)	97.6% (inactive) and 89.6% (inactive)	109% (inactive) and 86.2% (inactive)	101% (inactive) and 98.3% (inactive)	98.1% (inactive) and 94.7% (inactive)	87.1% (inactive) and 104% (inactive)	107% (inactive)	109% (inactive) and 113% (inactive)
CC(=O)C[n+]1ccccc1Sc1ccc(Cl)cc1	132% (inactive)	103% (inactive)	49.5% (inactive)	60.5% (inactive)	104% (inactive)	113% (inactive)	90.9% (inactive)	76.4% (inactive)	-9.4% (active)	18.9% (inactive)
O=P(O)(O)OC1C(OP(=O)(O)O)C(OP(=O)(O)O)C(OP(=O)(O)O)C(OP(=O)(O)O)C1OP(=O)(O)O.[Cu+2] (stereo not given)	92.9% (inactive)	126% (inactive)	87.4% (inactive)	98.2% (inactive)	118% (inactive)	99.7% (inactive)	113% (inactive)	85.3% (inactive)	101% (inactive)	98.9% (inactive)
Nc1nc(N)c2cc(S(=O)(=O)c3ccccc3)ccc2n1	80.2% (inactive) and 126% (inactive)	47.4% (inactive) and 51.2% (inactive)	29.2% (inactive) and 41.4% (inactive)	35.3% (inactive) and 61.5% (inactive)	59.6% (inactive) and 63.8% (inactive)	24% (inactive) and 29.6% (inactive)	21.3% (inactive) and 22.4% (inactive)	57.2% (inactive) and 94.4% (inactive)	37.9% (inactive) and 29.7% (inactive)	32.8% (inactive) and 49.8% (inactive)
CCN(C)c1ccccc1	104% (inactive)	87.5% (inactive)	96.7% (inactive)	72.6% (inactive)	107% (inactive)	103% (inactive)	90.8% (inactive)	99.6% (inactive)	103% (inactive)	88.2% (inactive)
CC(=O)c1cc2ccccc2o1	97.9% (inactive)	106% (inactive)	101% (inactive)	99.6% (inactive)	93.6% (inactive)	101% (inactive)	99.6% (inactive)	104% (inactive)	106% (inactive)	99.7% (inactive)
CC1NC(C)c2ccc3ccccc3c2O1 (stereo not given)	100% (inactive)	123% (inactive)	99.1% (inactive)	69.4% (inactive)	110% (inactive)	98.3% (inactive)	96.7% (inactive)	84.8% (inactive)	97.9% (inactive)	105% (inactive)
Cc1cc2ccccc2c2cc3ccccc3cc12	92.6% (inactive)	82.7% (inactive)	98.3% (inactive)	78.8% (inactive)	98.8% (inactive)	92.8% (inactive)	88.8% (inactive)	88.5% (inactive)	97% (inactive)	65.6% (inactive)
O=C(O)c1c2c(nc3ccccc13)Cc1ccccc1-2	109% (inactive) and 122% (inactive)	104% (inactive) and 72.5% (inactive)	108% (inactive) and 87% (inactive)	73.6% (inactive) and 63.6% (inactive)	114% (inactive) and 101% (inactive)	103% (inactive) and 101% (inactive)	98% (inactive) and 86.2% (inactive)	78.5% (inactive) and 95.6% (inactive)	91.1% (inactive) and 77.3% (inactive)	96.2% (inactive) and 114% (inactive)
O=C1CCC(=O)N1CC1CC2CCC1C2 (stereo not given)	97.5% (inactive) and 111% (inactive)	99% (inactive) and 83.1% (inactive)	94% (inactive) and 82.3% (inactive)	101% (inactive) and 95.5% (inactive)	94.4% (inactive) and 83.7% (inactive)	100% (inactive) and 92.2% (inactive)	67.2% (inactive) and 91.1% (inactive)	119% (inactive) and 103% (inactive)	95.1% (inactive) and 104% (inactive)	54.1% (inactive) and 111% (inactive)
O=c1[nH]c(=O)c2[nH]c(=O)[nH]c2[nH]1	137% (inactive)	88.6% (inactive)	99.7% (inactive)	85.7% (inactive)	92.1% (inactive)	101% (inactive)	101% (inactive)	73.9% (inactive)	114% (inactive)	113% (inactive)

From PubChem BioAssay (NCI)
